Compounds without any hit were thinned out: in the full panel of roughly 83,000, 20% have a hit.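 Negative percent growth values reflect cell death: -40 means 40% of the cells present at the start died, and -100 means all died.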 Unmarked numbers belong to inactive results. Active and inactive are the calls of the source. Rule for the calls: active = growth percent below 10; inactive = the rest.
What was measured:
Experiment in all cases: NCI-60 one-dose screen, 48 h (100 = growth as untreated, 0 = no growth, -100 = all killed)
Settings in all cases: 10 µM unless noted
NCI-H23 lung = tested on: NCI-H23 lung
NCI-H226 lung = tested on: NCI-H226 lung
NCI-H322M lung = tested on: NCI-H322M lung
HOP-62 NSCLC = tested on: HOP-62 NSCLC
NCI-H460 lung = tested on: NCI-H460 lung
HOP-92 NSCLC = tested on: HOP-92 NSCLC
NCI-H522 lung = tested on: NCI-H522 lung
A549/ATCC NSCLC = tested on: A549/ATCC NSCLC
786-0 renal = tested on: 786-0 renal
COLO 205 colon = tested on: COLO 205 colon

| SMILES | growth (NCI-H23 lung) | growth (NCI-H226 lung) | growth (NCI-H322M lung) | growth (HOP-62 NSCLC) | growth (NCI-H460 lung) | growth (HOP-92 NSCLC) | growth (NCI-H522 lung) | growth (A549/ATCC NSCLC) | growth (786-0 renal) | growth (COLO 205 colon) |
| --- | --- | --- | --- | --- | --- | --- | --- | --- | --- | --- |
| S=C(NCc1ccc2c(c1)OCO2)N1CCN(c2ncnc3c2oc2ccccc23)CC1 | 44.1% | 28.7% | 35.3% | 30.7% | 31.8% | 38.1% | 22.6% | 25.6% | 47.5% |  |
| COc1ccc(-c2nocc2-c2cc(OC)c(OC)c(OC)c2)cc1 | 19.2% | 58.8% | 44.6% | 29.6% | 8.8% (active) | 76% | -5.37% (active) | 25.4% | 43.9% |  |
| O=c1nc2c(-c3nc4ccccc4s3)n[nH]n2c2sc3c(c12)CCCC3 | 98.2% | 90.1% | 107% | 90.5% | 102% | 90.7% | 99.9% | 96.1% | 102% |  |
| Cc1cc(C(=O)NOCCO)c(Nc2ccc(I)cc2F)n(C)c1=O | 25.9% | 71.2% | 19.8% | 38.9% | 66.6% | -21.5% (active) | 55% | 32.8% | 71.3% | 4.04% (active) |
| Cc1cc2c3c(cccc3c1)C(=O)c1ccccc1-2 | 81% | 96.6% | 82.3% | 99.3% | 102% | 108% | 95% | 104% | 104% |  |
| O=C(Nc1ccc(C2=NCCCN2)cc1)c1ccc(C(=O)Nc2ccc(C3=NCCCN3)cc2)nc1 | 102% | 101% | 111% | 97.2% | 107% | 131% | 96.1% | 141% | 96.6% |  |
| Cc1nc(-c2cn3c(n2)-c2ccc(-c4cnn(C(C)(C)C(N)=O)c4)cc2OCC3)n(C(C)C)n1 | 54.5% | 32.7% | 2.09% (active) | 31.2% | 18.7% | 0.115% (active) | 36.1% | 8.09% (active) | 7.76% (active) |  |
| C=CC[n+]1c(/C=C/C=C2\N(C)c3ccccc3C2(C)C)sc2ccc(OC)cc21 | 11.6% | 10.8% | 26.2% | 14.4% | 7.84% (active) | -4.42% (active) | 3.52% (active) | 16.6% | 26.8% |  |
| ClCc1ccc(-c2ccc(Cn3cnc4c(Cl)nc(Cl)nc43)cc2)cc1 | 29.8% | 68.3% | 48.4% | -15.9% (active) | 7.18% (active) | -77.9% (active) | -20.6% (active) | -41.5% (active) | 13.2% |  |
| Brc1ccc([I+]c2ccc(Br)cc2)cc1 | -9.33% (active) | 45.9% | 48.1% | -83% (active) | 18.6% | -6.41% (active) | -35.7% (active) | 40.5% | 27.7% |  |
| C[C@@H](Oc1cc(-c2cnn(C3CCNCC3)c2)cnc1N)c1c(Cl)ccc(F)c1Cl | -10.4% (active) | -11.6% (active) | 15.2% | -34.8% (active) | -64.4% (active) | -51.9% (active) | -74.8% (active) | -40.9% (active) | -74.7% (active) |  |
| CO[C@@H](C)Cn1c(=O)n(C)c2cnc3ccc(-c4cncc(C(C)(C)O)c4)cc3c21 | -2.1% (active) | -12.7% (active) | -15.2% (active) | -14.5% (active) | 5.83% (active) | -24% (active) | 3.46% (active) | -11.7% (active) | -11.1% (active) |  |
| CN1[C@@H]2CC[C@H]1/C(=C\c1ccccc1)C1=C2[C@@H](c2ccccc2)C(C#N)=C(N)O1 | 78.6% | 67.2% | 94.8% | 90.6% | 92.7% | 78.7% | 74% | 48.3% | 73.4% |  |

Source: PubChem BioAssay (NCI)
